“And” between values parts separate entries of the source, which are not always exact repeats. Equal values may be shown once. Results filed as inconclusive are left out. The source made the active and inactive calls. Unless noted, calls follow the shape of the full dose curve.

We go through seven molecules from PubChem BioAssay (NCATS).

Assay [1] concerns the target Bile acid receptor (Homo sapiens) (UniProt Q96RI1). Kind of assay: qHTS assay for small molecule antagonists of farnesoid X receptor signaling (AID 588526). Also: % is scaled to controls: 0 for no effect and ±100 for the full control effect. Put shortly: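 Concentration-response titrations were fitted to the Hill equation for half-maximal inhibition and maximal response, with data normalised to 50 uM chenodeoxycholic acid and DMSO control wells. Cells: FXR-UAS-bla HEK293T, dialyzed FBS.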

Assay [2] in a line: qHTS assay for small molecule antagonists of peroxisome proliferator-activated receptor delta signaling (AID 588535; active = well fitted inhibition curve with a large enough effect in the signal ratio, with a control signal flat, not every such curve was filed as active; the % refers to the signal ratio;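 as to max response: cells co-treated with a PPAR-delta agonist as stimulator during compound exposure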). As to conditions: HEK293T PPARd-UAS-bla, beta-lactamase FRET ratio, 18 h; 460 nm channel. The method, boiled down:
(§1)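 GeneBLAzer PPAR-delta-UAS-bla HEK293T cells in medium with 2% charcoal/dextran FBS were preincubated 5 hrs at 37 C, then given compounds, incubated 18 hrs at 37 C, and read by CCF4 beta-lactamase fluorescence; IC50 from Hill fits.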

Assay [3] concerns the target Peroxisome proliferator-activated receptor delta (Homo sapiens) (UniProt Q03181). The assay is described as above. Put shortly:
as §1

Assay [4] concerns the target Peroxisome proliferator-activated receptor gamma (Homo sapiens) (UniProt P37231). Kind of assay: qHTS assay for small molecule agonists of peroxisome proliferator-activated receptor gamma signaling (AID 588536; active = well fitted curve in the direction sought with a large enough effect in the signal ratio, with a control signal flat, not every such curve was filed as active; the % refers to the signal ratio;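 also: 0% = DMSO basal wells and 100% = rosiglitazone at 2 µM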). The method, boiled down: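 HEK293 UAS-bla reporter line, 1% charcoal/dextran FBS; titration, 16 h, 37 C; CCF4 loading 2 h RT; fluorescence 460/530 nm. Normalized to rosiglitazone 2 uM = 100%, DMSO = 0%.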

The target is the same in assay [5]. Kind of assay: qHTS assay for small molecule antagonists of peroxisome proliferator-activated receptor gamma signaling (AID 588537; active = well fitted inhibition curve with a large enough effect in the signal ratio, with a control signal flat, not every such curve was filed as active; the % refers to the signal ratio;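 also: reporter cells co-stimulated with 50 nM rosiglitazone agonist during compound treatment; % of control where 0% means no effect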). The method, boiled down:
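PPAR-gamma-UAS-bla HEK293 cells (3000/well, 1% charcoal/dextran-stripped FBS) were preincubated 6-6.5 h at 37 C, given titrated compounds, then stimulated with 50 nM rosiglitazone for 16 h. Beta-lactamase activity was read with CCF4 dye; IC50 came from Hill fits.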

The nature of assay [6]: qHTS assay for small molecule agonists of retinoid X receptor alpha signaling (AID 588544).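 As to activation: 0% = DMSO basal wells and 100% = reference agonist.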 As to conditions: HEK293T RXRa-UAS-bla, beta-lactamase reporter, 18 h; 530 nm emission.
In assay [7] the target is Retinoic acid receptor RXR-alpha (Homo sapiens) (UniProt P19793). The assay is described as above.
Retinoic acid receptor RXR-alpha (Homo sapiens), sequence (P19793 whole entry, looked up): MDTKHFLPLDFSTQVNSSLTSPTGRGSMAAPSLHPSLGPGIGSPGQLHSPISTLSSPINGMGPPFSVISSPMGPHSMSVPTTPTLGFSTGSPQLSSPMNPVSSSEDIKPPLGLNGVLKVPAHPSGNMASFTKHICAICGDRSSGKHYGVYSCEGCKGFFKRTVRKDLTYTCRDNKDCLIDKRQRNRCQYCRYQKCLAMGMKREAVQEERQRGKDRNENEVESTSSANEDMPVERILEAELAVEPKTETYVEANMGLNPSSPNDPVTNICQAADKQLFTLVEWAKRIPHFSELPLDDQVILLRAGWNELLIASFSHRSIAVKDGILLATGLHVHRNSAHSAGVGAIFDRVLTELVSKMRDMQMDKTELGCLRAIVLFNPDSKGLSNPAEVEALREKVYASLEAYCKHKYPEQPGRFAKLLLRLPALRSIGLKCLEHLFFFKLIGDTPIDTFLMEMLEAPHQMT
In assay [8] the target is Thyroid hormone receptor beta (Homo sapiens) (UniProt P10828). Kind of assay: qHTS assay for small molecule agonists of thyroid hormone receptor beta signaling (AID 588545). The method, boiled down: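 Agonist activity was read as beta-lactamase CCF4 fluorescence (405 ex, 460/530 em), scaled between DMSO (0%) and 10 nM T3 (100%), then Hill-fitted for EC50 and efficacy. HEK 293 TR-UAS-bla cells in 2% charcoal/dextran FBS medium were exposed 18 h at 37 C.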
Thyroid hormone receptor beta (Homo sapiens), sequence (P10828 whole entry, looked up): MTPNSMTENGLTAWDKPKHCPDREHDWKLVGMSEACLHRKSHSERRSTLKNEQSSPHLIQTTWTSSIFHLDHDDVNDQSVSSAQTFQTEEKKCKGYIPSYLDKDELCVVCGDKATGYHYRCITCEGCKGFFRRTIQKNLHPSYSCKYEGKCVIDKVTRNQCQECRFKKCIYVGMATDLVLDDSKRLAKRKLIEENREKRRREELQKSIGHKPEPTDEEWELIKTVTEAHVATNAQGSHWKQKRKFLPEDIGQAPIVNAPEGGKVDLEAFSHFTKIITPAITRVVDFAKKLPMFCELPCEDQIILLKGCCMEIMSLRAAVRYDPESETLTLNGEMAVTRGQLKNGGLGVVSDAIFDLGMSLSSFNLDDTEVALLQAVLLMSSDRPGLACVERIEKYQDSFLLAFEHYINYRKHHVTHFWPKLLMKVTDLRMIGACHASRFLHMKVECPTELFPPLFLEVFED

Assay [9] in a line: qHTS assay for small molecule antagonists of retinoid X receptor alpha signaling (AID 588546; active = well fitted inhibition curve with a large enough effect in the signal ratio, with a control signal flat, not every such curve was filed as active; the % refers to the signal ratio;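 also: cells stimulated with 9-cis-retinoic acid as agonist; % is scaled to controls: 0 for no effect and ±100 for the full control effect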). As to conditions: HEK293T RXRa-UAS-bla, beta-lactamase ratio, antagonist mode; measured here: W530 green channel, cytotoxicity proxy. The method, boiled down: (§2)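 Beta-lactamase reporter inhibition, read as CCF4 fluorescence ratio (ex 405, em 460/530 nm) after 2 h at RT. HEK293T UAS-bla cells, 2500/well, were stimulated with 9-cis-RA at 500 or 100 nM final alongside test compound for 18 h at 37 C.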

Assay [10] has as its target Retinoic acid receptor RXR-alpha (Homo sapiens) (UniProt P19793). The description is as above. As to conditions: HEK293T RXRa-UAS-bla, beta-lactamase ratio, antagonist mode. The method, boiled down: as §2
Assay [11] has as its target Thyroid hormone receptor beta (Homo sapiens) (UniProt P10828). The assay can be described thus: qHTS assay for small molecule antagonists of thyroid hormone receptor beta signaling (AID 588547; active = well fitted inhibition curve with a large enough effect in the signal ratio, with a control signal flat, not every such curve was filed as active; the % refers to the signal ratio;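 also: cells stimulated with 0.4 nM T3 agonist during compound exposure; series mostly up to about 77 µM; % is scaled to controls: 0 for no effect and ±100 for the full control effect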). The note with it: TR-UAS-bla HEK293, beta-lactamase ratio, antagonist mode, 18 h. The method, boiled down: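 TR-UAS-bla GripTite HEK293 cells in 2% charcoal/dextran FBS medium were preincubated 4 h at 37 C, given compound (0.59 nM to 92 uM) plus 0.4 nM T3 (final) for 18 h, then CCF4 for 2 h at RT; Hill fit gave IC50.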

Assay [12] deals with Voltage-gated inwardly rectifying potassium channel KCNH2 (Homo sapiens) (UniProt Q12809). The assay can be described thus: qHTS Assay for Small Molecule Inhibitors of the Human hERG Channel Activity (AID 588834; active = well fitted inhibition curve with a large enough effect;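 also: top concentration of the series differs between compounds; % is scaled to controls: 0 for no effect and ±100 for the full control effect; lower thallium flux fluorescence means stronger hERG block; nearly all actives have a fitted effect of over 50% in size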). Put shortly:
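Kinetic FDSS fluorescence; U2OS + hERG BacMam (~100 virus particles/cell); FluxOR Tl+ flux; ~10 min cpd; AC50 (Hill).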

Assay [13] can be described thus: qHTS assay for small molecule agonists of the antioxidant response element (ARE) signaling pathway (AID 651741; active = well fitted activation curve with a large enough effect in the signal ratio; the % refers to the signal ratio; also: potency is read from the fitted curve at half-maximal effect; as to activation: % of control where 0% means no effect). Put shortly: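 ARE-bla HepG2 cells (beta-lactamase reporter under ARE control) were plated at 2,000 cells/well, preincubated 5 h at 37 C/5% CO2, then treated with DMSO-dissolved compounds for 16 h at 37 C; LiveBLAzer B/G FRET substrate added, fluorescence read after 2 h at room temperature.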

Assay [14] can be described thus: qHTS assay for small molecule activators of the p53 signaling pathway (AID 651743; active = well fitted activation curve with a large enough effect in the signal ratio, not every such curve was filed as active; the % refers to the signal ratio; also: series mostly up to about 92 µM; % of control where 0% means no effect). As to conditions: HCT-116 p53RE-bla, beta-lactamase FRET ratio, 16 h; stronger effect = higher value. Put shortly:
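p53RE-bla HCT-116 cells with a stably integrated beta-lactamase reporter under p53 response elements were plated, rested 5 hours at 37 C/5% CO2, then exposed to compounds in DMSO for 16 hours at 37 C. LiveBLAzer B/G FRET substrate was read after 2 hours at room temperature.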

Assay [15] is described as follows: qHTS assay for small molecule activators of the nuclear factor-kappa B (NF-kB) signaling pathway (AID 651749; active = well fitted activation curve with a large enough effect in the signal ratio; the % refers to the signal ratio; also: series mostly up to about 77 µM; % of control where 0% means no effect). As to conditions: NF-kB-bla ME-180 cells, beta-lactamase FRET ratio, 16 h; stronger effect = higher value. Put shortly:
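ME-180 cells stably carrying a beta-lactamase reporter under an NF-kB response element were exposed to compound or DMSO vehicle for 16 hr at 37C, 5% CO2. Pathway activation was read by FRET, since reporter expression disrupts FRET.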

Assay [16] concerns the target Vitamin D3 receptor (Homo sapiens) (UniProt P11473). The assay can be described thus: qHTS assay for small molecule antagonists of vitamin D receptor signaling (AID 588541).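 Also: receptor activated by calcitriol during compound treatment; series mostly up to about 77 µM; % is scaled to controls: 0 for no effect and ±100 for the full control effect.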 The method, boiled down:
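VDR-UAS-bla HEK293T cells (2000/well, 2% charcoal-stripped FBS) were treated with titrated compounds plus 1-alpha,25-dihydroxyvitamin D3 (50 nM or 3 nM final) for 16 h at 37 C. CCF4 beta-lactamase fluorescence was read; Hill fits gave IC50.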

For assay [17] the target is unchanged. The assay can be described thus: qHTS assay for small molecule agonists of vitamin D receptor signaling (AID 588543).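 Also: 0% = DMSO basal and 100% = reference agonist control.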 The method, boiled down: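 Agonist-mode beta-lactamase reporter: HEK293T VDR-UAS-bla cells in charcoal-stripped 2% FBS, compound series 16 h 37 C, CCF4 2 h RT. EC50 from Hill fit, scaled against DMSO and 50 nM calcitriol control.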

Vitamin D3 receptor (Homo sapiens), sequence (P11473 whole entry, looked up): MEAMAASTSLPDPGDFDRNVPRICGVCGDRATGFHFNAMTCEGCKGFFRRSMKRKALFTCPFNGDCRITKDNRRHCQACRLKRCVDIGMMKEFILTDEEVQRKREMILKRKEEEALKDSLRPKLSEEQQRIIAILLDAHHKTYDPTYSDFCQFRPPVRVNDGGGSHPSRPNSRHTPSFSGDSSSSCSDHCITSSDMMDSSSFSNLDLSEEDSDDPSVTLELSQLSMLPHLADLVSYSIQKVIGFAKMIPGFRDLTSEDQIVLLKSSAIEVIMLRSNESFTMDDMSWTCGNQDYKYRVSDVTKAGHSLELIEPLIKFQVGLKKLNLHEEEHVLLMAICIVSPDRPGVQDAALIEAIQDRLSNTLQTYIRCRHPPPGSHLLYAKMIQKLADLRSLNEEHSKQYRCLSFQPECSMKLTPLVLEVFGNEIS
Bile acid receptor (Homo sapiens), sequence (Q96RI1 whole entry, looked up): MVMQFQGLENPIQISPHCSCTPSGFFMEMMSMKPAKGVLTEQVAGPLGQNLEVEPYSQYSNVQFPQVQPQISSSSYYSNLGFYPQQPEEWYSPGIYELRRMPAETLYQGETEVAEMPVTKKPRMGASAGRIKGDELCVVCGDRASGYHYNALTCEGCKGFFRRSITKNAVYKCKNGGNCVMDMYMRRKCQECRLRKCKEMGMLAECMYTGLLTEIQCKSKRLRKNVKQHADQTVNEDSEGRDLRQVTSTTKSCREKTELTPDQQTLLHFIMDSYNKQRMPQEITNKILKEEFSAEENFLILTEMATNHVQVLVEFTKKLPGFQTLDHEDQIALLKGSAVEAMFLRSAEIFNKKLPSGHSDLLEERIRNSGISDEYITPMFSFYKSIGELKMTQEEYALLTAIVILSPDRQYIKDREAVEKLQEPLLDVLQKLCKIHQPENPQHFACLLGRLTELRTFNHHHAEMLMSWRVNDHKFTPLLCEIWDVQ
Voltage-gated inwardly rectifying potassium channel KCNH2 (Homo sapiens), sequence (Q12809 whole entry, looked up): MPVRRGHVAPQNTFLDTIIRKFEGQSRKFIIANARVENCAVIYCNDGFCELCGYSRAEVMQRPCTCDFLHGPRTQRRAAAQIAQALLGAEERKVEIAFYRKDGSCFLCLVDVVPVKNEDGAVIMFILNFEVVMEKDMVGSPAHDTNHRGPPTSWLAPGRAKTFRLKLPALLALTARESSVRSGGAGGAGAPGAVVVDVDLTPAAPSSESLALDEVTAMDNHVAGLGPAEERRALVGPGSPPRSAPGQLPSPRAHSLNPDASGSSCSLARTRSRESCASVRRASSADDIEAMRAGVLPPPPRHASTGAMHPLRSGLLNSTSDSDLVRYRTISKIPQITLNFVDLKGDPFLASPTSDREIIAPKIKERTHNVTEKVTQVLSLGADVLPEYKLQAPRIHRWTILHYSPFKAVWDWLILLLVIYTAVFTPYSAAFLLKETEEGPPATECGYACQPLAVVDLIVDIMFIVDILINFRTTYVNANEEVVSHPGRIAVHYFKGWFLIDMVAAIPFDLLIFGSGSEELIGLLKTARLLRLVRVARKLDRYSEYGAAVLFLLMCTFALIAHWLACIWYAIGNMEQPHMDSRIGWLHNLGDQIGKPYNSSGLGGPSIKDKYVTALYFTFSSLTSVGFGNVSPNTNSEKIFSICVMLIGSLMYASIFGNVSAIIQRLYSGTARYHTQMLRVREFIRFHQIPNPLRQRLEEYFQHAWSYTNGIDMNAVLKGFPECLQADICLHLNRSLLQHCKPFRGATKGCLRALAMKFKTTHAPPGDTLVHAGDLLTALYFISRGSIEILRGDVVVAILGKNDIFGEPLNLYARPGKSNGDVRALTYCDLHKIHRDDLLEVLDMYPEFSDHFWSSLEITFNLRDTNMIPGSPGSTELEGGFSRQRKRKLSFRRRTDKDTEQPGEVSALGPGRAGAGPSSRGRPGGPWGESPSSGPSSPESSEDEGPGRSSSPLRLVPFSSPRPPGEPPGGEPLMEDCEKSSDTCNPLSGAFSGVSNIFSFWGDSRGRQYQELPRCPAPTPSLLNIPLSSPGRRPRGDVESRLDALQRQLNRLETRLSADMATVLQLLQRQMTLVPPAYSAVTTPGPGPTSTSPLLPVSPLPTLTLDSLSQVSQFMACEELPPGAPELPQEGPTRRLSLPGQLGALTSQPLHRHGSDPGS
Peroxisome proliferator-activated receptor delta (Homo sapiens), sequence (Q03181 whole entry, looked up): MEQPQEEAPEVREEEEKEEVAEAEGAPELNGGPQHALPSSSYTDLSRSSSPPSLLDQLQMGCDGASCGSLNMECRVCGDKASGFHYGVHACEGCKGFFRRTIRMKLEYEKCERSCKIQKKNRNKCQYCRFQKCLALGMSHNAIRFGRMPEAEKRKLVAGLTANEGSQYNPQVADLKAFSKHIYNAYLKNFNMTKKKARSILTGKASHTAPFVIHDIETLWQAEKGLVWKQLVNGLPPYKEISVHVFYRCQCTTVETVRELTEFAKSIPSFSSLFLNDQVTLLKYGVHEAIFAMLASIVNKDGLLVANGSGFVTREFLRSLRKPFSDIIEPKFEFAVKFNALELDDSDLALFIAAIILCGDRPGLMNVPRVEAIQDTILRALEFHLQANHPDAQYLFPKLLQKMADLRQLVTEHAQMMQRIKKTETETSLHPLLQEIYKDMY
Peroxisome proliferator-activated receptor gamma (Homo sapiens), sequence (P37231 whole entry, looked up): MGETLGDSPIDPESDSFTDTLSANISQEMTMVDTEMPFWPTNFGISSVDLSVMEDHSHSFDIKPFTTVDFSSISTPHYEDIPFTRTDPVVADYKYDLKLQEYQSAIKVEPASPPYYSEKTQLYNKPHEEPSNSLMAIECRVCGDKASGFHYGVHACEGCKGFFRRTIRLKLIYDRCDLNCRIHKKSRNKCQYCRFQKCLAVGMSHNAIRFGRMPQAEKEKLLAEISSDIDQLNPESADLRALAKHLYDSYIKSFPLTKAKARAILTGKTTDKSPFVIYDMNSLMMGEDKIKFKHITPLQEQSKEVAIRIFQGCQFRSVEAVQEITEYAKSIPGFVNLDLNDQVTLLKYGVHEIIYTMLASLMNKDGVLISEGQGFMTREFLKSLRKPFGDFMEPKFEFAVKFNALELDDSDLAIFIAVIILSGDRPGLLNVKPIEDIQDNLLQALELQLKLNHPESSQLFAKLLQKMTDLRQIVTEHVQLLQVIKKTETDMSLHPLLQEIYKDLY

As for `CCC(O)C(C)(C)C` (stereo not drawn), the result in assay [1], in assay [4], in [5], in [7] and in assay [8] was inactive. Also, the max response in assay [2] is 11.2%; in assay [6], -3.08%; in assay [9] it was -1.12%; in assay [10] it was -2.9% (inactive). The Potency entry in [3], in [12] and in assay [13] was “inactive” throughout. Also, in [11], the activity change % (negative = inhibition) is 9.28% (inactive). Besides, the activation is -0.0168% (inactive) in [14] and -0.45% (inactive) in assay [15].
As to `O=C1OC(=O)c2c(Cl)c(Cl)c(Cl)c(Cl)c21`, the molecule was called inactive in assay [1], in [4], in assay [7] and in [8]. Further, the max response was -11.3% in [2]; -5.89% and -6.44% in [6]; -4.9% and 1.94% in assay [9]; 0.977% (inactive) and -5.45% (inactive) in assay [10]. For the same molecule, the Potency result in assay [3], in assay [12] and in assay [13] was “inactive” in each case. Besides, the activity change % (negative = inhibition) in assay [11] is -1.32% (inactive) and -1.29% (inactive). Further, the activation in assay [14] was -2.26% (inactive) and 13.1% (inactive).
In the case of `COC(=O)CCC(=O)OC`, the call in [1], in assay [4], in assay [5], in [16], in [17] and in assay [7] was inactive. Besides, the molecule was classed as inactive in assay [8]. Also, the max response was -38.8% in assay [2], -2.46% in assay [6], 1.7% in [9] and 6.03% (inactive) in [10]. The Potency entry in assay [3] and in assay [13] was “inactive” throughout. For the same molecule, the activity change % (negative = inhibition) in [11] was 1.67% (inactive). Further, the activation is -2.9% (inactive) in assay [14] and 0.407% (inactive) in assay [15].
Turning to `CCNc1ccccc1`, the call in assay [1], in assay [4], in assay [5], in [16], in assay [17] and in assay [7] was inactive. The outcome in assay [8] was inactive. The max response in assay [2] is 13.4%; in [6], -5.14%. Moreover, the Potency entry in [3] and in [12] was “inactive” throughout. Besides, the activity change % (negative = inhibition) in assay [11] was -13.9% (inactive). For the same molecule, the activation in assay [14] was -2.34% (inactive).
Regarding `BrC/C=C/CBr`, the result in assay [1], in assay [4], in assay [7] and in [8] was inactive. The max response in assay [2] was 20.5%; in [6] it was 2.54%; in [9], -0.458%; in assay [10], -9.94% (inactive). Besides, the Potency result in assay [3] was “inactive”. In addition, the activity change % (negative = inhibition) in [11] is 15.3% (inactive). The Potency in [13] is 42.2 µM (active). Moreover, the values for the activation in assay [14] and in assay [15] were 0.265% (inactive) and 0.2% (inactive), respectively.
On to `Nc1cccc(N)c1`, for which the result in [1], in assay [4], in assay [5], in assay [16], in [17] and in assay [7] was inactive. In addition, the molecule was called inactive in [8]. Further, the max response was 0.0667% in assay [6], 1.75% in [9] and -3.92% (inactive) in [10]. In [11], the activity change % (negative = inhibition) was -1.36% (inactive). The figures for the activation in [14] and in assay [15] were -1.04% (inactive) and -0.628% (inactive), respectively.
For the molecule `Clc1ccccn1`, the outcome in [1], in assay [16], in assay [17], in [7] and in assay [8] was inactive. The max response in [2] was 26.1%; in [6], -14.3%; in assay [9] it was -9.05%; in [10], 21.3% (inactive). Besides, the Potency result in assay [3], in assay [12] and in assay [13] was “inactive” throughout. Also, in assay [11], the activity change % (negative = inhibition) is -6.15% (inactive). For the same molecule, the values for the activation in assay [14] and in [15] were -3.75% (inactive) and -1% (inactive), respectively.
